High-throughput results (PubChem BioAssay)
CYP2C9 inh = blockers of cytochrome P450 2C9 activity – biochemical, luminescence, ADME assay, primary screen. 96,000 tested, 20% active. CYP2C9 Supersomes, luciferin-H conversion. inhibition, % at 5 µM;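 active means blocking of liver enzyme CYP2C9 beyond about 50% at 5 µM, limit read from the data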
CYP2C19 inh = blockers of cytochrome P450 2C19 activity – biochemical, luminescence, ADME assay, primary screen. P33261. CYP2C19 Supersomes, luciferin-H EGE luminescence, 30 min. inhibition, % at 5 µM. 96,000 tested, 21% active;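 active means CYP2C19 inhibition above a set limit at 5 µM in the primary screen, cut at about 50% in these data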;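 further: plate controls were negative control wells for no effect and 2.5 mM tranylcypromine positive control for full effect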
CYP2C9 activ = human CYP2C9 activators, primary screen, biochemical, luminescence; 96,000 tested, 1.4% active; recombinant CYP2C9, luciferin-H conversion; hits give high values; factor 1 = untreated enzyme, 0 = blocked; Cytochrome P450 2C9 (Homo sapiens), P11712; activation factor at 5 µM;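 active means activation factor of 2 or more for CYP2C9 at a 5 µM dose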;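 further: 0 = sulfaphenazole-blocked wells and 1 = vehicle-only wells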
Mac1 fbg enh = enhancers of CD11b/CD18 adhesion to fibrinogen, primary screen, K562 cells, luminescence. ATPlite luminescence. 93,000 tested, 0.07% active. Integrin beta-2 (Homo sapiens) + Integrin alpha-M (Homo sapiens), P05107+P11215. activation, % at 10 µM;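 active means 10 µM primary screen giving 50% or more activity, confirmed by 40% or more on retest at that dose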
Target sequence (P05107 whole entry, looked up, other chains not shown): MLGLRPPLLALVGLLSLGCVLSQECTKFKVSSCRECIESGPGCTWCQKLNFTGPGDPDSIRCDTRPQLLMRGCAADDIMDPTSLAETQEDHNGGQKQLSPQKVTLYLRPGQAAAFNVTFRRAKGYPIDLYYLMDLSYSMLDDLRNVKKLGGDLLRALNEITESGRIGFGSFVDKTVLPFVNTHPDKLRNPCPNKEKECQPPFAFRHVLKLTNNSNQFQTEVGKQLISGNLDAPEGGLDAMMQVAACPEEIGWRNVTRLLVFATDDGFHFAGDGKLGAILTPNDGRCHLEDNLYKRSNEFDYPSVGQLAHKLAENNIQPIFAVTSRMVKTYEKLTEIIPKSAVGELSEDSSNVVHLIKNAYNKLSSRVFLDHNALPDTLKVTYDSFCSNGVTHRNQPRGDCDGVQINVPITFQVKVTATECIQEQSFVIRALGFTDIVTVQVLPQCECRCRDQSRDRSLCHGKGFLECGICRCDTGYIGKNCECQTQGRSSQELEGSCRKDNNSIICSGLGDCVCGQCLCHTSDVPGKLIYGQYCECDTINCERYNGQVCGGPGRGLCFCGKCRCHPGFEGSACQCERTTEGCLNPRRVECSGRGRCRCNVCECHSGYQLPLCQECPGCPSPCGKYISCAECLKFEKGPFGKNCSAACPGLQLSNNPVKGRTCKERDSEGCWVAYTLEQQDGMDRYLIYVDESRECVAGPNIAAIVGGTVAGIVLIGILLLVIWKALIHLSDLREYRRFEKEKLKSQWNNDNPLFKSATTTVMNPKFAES
CD11b adhes inh = inhibitors of CD11b/CD18 adhesion to fibrinogen, primary screen, K562 cells, luminescence; ATPlite luminescence; Mn2+ added to activate the integrin; inhibition, % at 10 µM; Integrin beta-2 (Homo sapiens) + Integrin alpha-M (Homo sapiens), P05107+P11215; 93,000 tested, 0.54% active;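 active means primary inhibition of 50% or more at 10 µM, then 40% or more on retest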
CYP2C19 act = human CYP2C19 activators, primary screen, biochemical, luminescence. Cytochrome P450 2C19 (Homo sapiens), P33261. recombinant CYP2C19, luciferin-H EGE luminescence; hits give high values; 0 = fully inhibited enzyme, 1 = untreated enzyme. activation factor at 5 µM. 96,000 tested, under 10 active. AID 1025, 2008;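 active means activation factor of at least 2 at 5 µM in the primary screen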;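 further: 0 = wells with 2.5 mM tranylcypromine and 1 = vehicle-only wells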
* hit, by the source's call; x = no result given. Hits are enriched below; roughly 28% of the tested compounds scored in any of these assays.

SMILES	CYP2C9 inh	CYP2C19 inh	CYP2C9 activ	Mac1 fbg enh	CD11b adhes inh	CYP2C19 act
COc1ccccc1N(C)S(=O)(=O)c1ccc(C(=O)NC(C)(C)C)cc1	73*	27	0.3	-1	-35	0.7
CCOC(=O)c1nc(Nc2ccc(C)cc2)c2ccccc2n1	66*	71*	0.3	-4	-1	0.3
COc1ccc(CCNC(=O)c2ccc(CNS(=O)(=O)c3cc(C)ccc3C)cc2)cc1OC	100*	76*	0	-3	-13	0.2
N#Cc1c(-c2ccccc2)c(-c2ccccc2)nn(CC(=O)NNC(=O)Nc2ccc(Cl)c(Cl)c2)c1=O	62*	24	0.4	-3	-3	0.8
CCOC(=O)C1CCN(S(=O)(=O)Cc2ccccc2)C1=O (centres undefined)	6	77*	0.9	-2	2	0.2
O=C(NC1CCCC1)C1CCCN1C(=O)Nc1ccc(Cl)cc1 (centres undefined)	3	27	1	-4	4	0.7
O=C(CCNS(=O)(=O)c1cccs1)NCc1cccs1	18	47	0.8	x	x	0.5
COc1ccc(F)cc1S(=O)(=O)NC(Cc1ccccc1)C(N)=O (centres undefined)	-6	26	1.1	x	x	0.7
Cc1nn2c(N3CCN(C(=O)c4ccco4)CC3)cc(C(C)(C)C)nc2c1-c1ccccc1	58*	9	0.4	x	x	0.9
O=C(Nc1cccc(S(=O)(=O)Nc2ccc(Cl)cc2)c1)c1ccc(Cl)nc1	x	x	x	-4	53	x
CCc1nnc(NC(=O)CSc2nnc3ncccn23)s1	35	68*	0.6	2	-10	0.3
CCOC(=O)c1nnn(CC(=O)Nc2cc(Cl)ccc2C)c1C(=O)OCC	48	28	0.5	-4	-2	0.7
COc1ccc2nc(NC(=O)Cc3ccc(OC)c(S(=O)(=O)N4CCOCC4)c3)sc2c1	38	55*	0.6	-1	-20	0.5
CC(=O)N1CCN(S(=O)(=O)c2ccc(S(=O)(=O)NCC(C)C)cc2)CC1	-9	-14	1.1	1	0	1.1
ON1C(c2ccccc2)CC2(O)c3nonc3CCC12 (centres undefined)	8	21	0.9	-4	-8	0.8
Cc1nn(-c2ccccc2)c(N2CCCC2)c1/C=N/n1cnc2scc(-c3ccccc3)c2c1=O	21	10	0.8	26	-12	0.9
O=C(NO)c1cc(OCC(F)(F)F)ccc1OCC(F)(F)F	25	-1	0.8	x	x	1
Cc1ccc(-n2nnnc2SCC(=O)Nc2nc(-c3ccc(F)cc3)cs2)cc1C	52*	30	0.5	x	x	0.7
Cc1cc(Cl)ccc1OCCCC(=O)NCC1CCCO1 (centres undefined)	-131	27	2.3*	-2	4	0.7
Cc1cc(C)n2ncc(C(=O)NCc3ccccc3)c2n1	-2	17	1	-2	-11	0.8
O=C(Cc1cccs1)N1CCCC(c2nc3c(nnn3Cc3ccc(F)cc3)c(=O)[nH]2)C1 (centres undefined)	57*	19	0.4	-2	8	0.8
CNC(=S)NNC(=O)Cn1ccc(C)n1	-23	-8	1.2	-3	-4	1.1
O=C(Nc1ccccc1N1CCOCC1)c1ccccc1NS(=O)(=O)c1ccc(F)cc1	78*	58*	0.2	-1	3	0.4
Cc1nc(SCn2nnc3ccccc3c2=O)c2c(C)c(C)sc2n1	25	26	0.8	-1	0	0.7
Fc1ccc(N2CCN(C(c3cccs3)c3nnnn3C3CCCC3)CC2)cc1 (centres undefined)	98*	96*	0	-2	1	0
SMILES	CYP2C9 inh	CYP2C19 inh	CYP2C9 activ	Mac1 fbg enh	CD11b adhes inh	CYP2C19 act
CCC(C)(C)n1c(=O)[nH]c2c(c1=O)CCC2	1	15	1	-7	6	0.9
Clc1ccc(OCCSCc2nc3ccccc3[nH]2)cc1	57*	64*	0.4	-12	76*	0.4
c1ccc2c(c1)ncn2Cc1nnc2sc(-c3ccc4c(c3)OCO4)nn12	81*	8	0.2	-2	0	0.9
CC(C)OP(=O)(c1ccc(N(C)C)cc1)C(O)c1c(Cl)cccc1Cl (centres undefined)	55*	81*	0.4	-1	-6	0.2
CCc1cc(C(=O)Cc2ccc(F)cc2)c(O)cc1O	x	x	x	-6	103*	x
Cc1ccc2cccc(Oc3nnnn3-c3ccccc3)c2n1	1	95*	1	1	7	0.1
COc1ccc(OC)c(-c2cc(C(=O)NCc3ccco3)no2)c1	-191	9	2.9*	-1	-1	0.9
CC1(C)CC(=O)C2=C(C1)c1c(ccc3ccccc13)NC2c1ccco1 (centres undefined)	16	20	0.8	-4	-15	0.8
O=C(Oc1c(Cl)cc(Cl)c2cccnc12)N1CCOCC1	-11	-1	1.1	5	-3	1
O=C(OCc1cccs1)c1ccccc1NS(=O)(=O)c1ccc2c(c1)OCCO2	24	60*	0.8	34	22	0.4
Fc1ccc(CN(Cc2ccccc2)C(c2cccs2)c2nnnn2C2CCCCC2)cc1 (centres undefined)	23	-6	0.8	-4	32	1.1
CCN(CC)S(=O)(=O)c1cc(C(=O)O)c(Cl)cc1Cl	12	4	0.9	1	-6	1
CCCc1ccc(Oc2c(-c3ccc(O)c(C)c3O)n[nH]c2C)cc1	98*	100*	0	-8	29	0
CC(=O)C1=C(O)C(=O)N(c2nccs2)C1c1ccccc1 (centres undefined)	18	14	0.8	-2	-22	0.9
Cn1cccc1CC(=O)N/N=C/c1cccc2ccccc12	10	-3	0.9	-4	3	1
Cc1cccc2cc(CN(CC3CCCO3)C(c3nnnn3Cc3ccco3)C(C)C)c(=O)[nH]c12 (centres undefined)	39	15	0.6	x	x	0.8
O=C(COC(=O)Cc1ccc(S(=O)(=O)N2CCOCC2)s1)NCc1ccc(Cl)cc1	86*	73*	0.1	-2	-9	0.3
Cn1c(CCNC(=O)c2ccccc2)nc2cc(NC(=O)C3CCCCC3)ccc21	20	10	0.8	1	-61	0.9
COc1ccccc1NC(=O)c1nnn(Cc2ccccc2)c1NC(=O)C(F)(F)F	71*	45	0.3	0	31	0.6
COCCNC(=O)CN(C(=O)CCC(=O)Nc1nccs1)c1ccccc1OC	34	11	0.7	-1	-11	0.9
COc1ccc(C(=O)N2CCc3cc(OC)c(OC)cc3C2c2cccc([N+](=O)[O-])c2)cc1OC (centres undefined)	69*	19	0.3	2	-5	0.8
CCCn1c(=O)c(F)cn(Cc2ccc(OC)c([N+](=O)[O-])c2)c1=O	26	29	0.7	x	x	0.7
CCOC(=O)C1=C(C)NC2=C(C(=O)C(C(=O)OCC)C(c3ccc(OC)cc3)C2)C1c1ccccn1 (centres undefined)	29	29	0.7	-4	-10	0.7
